The supplement of paper PMC10849652
Of roughly 8,800 targets only a part is listed; those with a hit were picked by preference. About 0.5% of all pairs of compound and target were hits.

Legend:
Assay in all cases: log2 fold change, soluble protein after heating vs DMSO (PISA); higher = thermal stabilisation; K562 lysate, 10 uM; active = over 0.2 and 3.5 SD of the protein, either way, in both replicates (recomputed)
pictilisib = compound: CS(=O)(=O)N1CCN(Cc2cc3nc(-c4cccc5[nH]ncc45)nc(N4CCOCC4)c3s2)CC1 [pictilisib]
Outline: (§1)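 Soluble protein was defined as the supernatant remaining after 21,000xg for 90 min, following pooling of heated aliquots and adjustment to 0.5% NP-40 at 4°C. Before that, crude K562 extract at 1 mg/mL protein in PBS pH 7.4 with 1 mM MgCl2 was treated with 10 μM compound for 30 min and heated for 3 min across 48°C-58°C. Quantification used TMTpro 16plex LC-MS/MS with channel sums equalised, and values are log-two fold changes in thermal stability relative to solvent controls from duplicates.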

crizotinib = compound: C[C@@H](Oc1cc(-c2cnn(C3CCNCC3)c2)cnc1N)c1c(Cl)ccc(F)c1Cl [crizotinib]
Outline: as §1

[1] = compound: C[C@H](C1=CC=C(C=C1)C(=O)NC2=C3C=CNC3=NC=C2)N
Outline: as §1

gandotinib = compound: Cc1cc(Nc2cc(CN3CCOCC3)c3nc(C)c(Cc4ccc(Cl)cc4F)n3n2)n[nH]1 [gandotinib]
Outline: as §1

tozasertib = compound: Cc1cc(Nc2cc(N3CCN(C)CC3)nc(Sc3ccc(NC(=O)C4CC4)cc3)n2)n[nH]1 [tozasertib]
Outline: as §1

doramapimod = compound: Cc1ccc(-n2nc(C(C)(C)C)cc2NC(=O)Nc2ccc(OCCN3CCOCC3)c3ccccc23)cc1 [doramapimod]
Outline: as §1

bafetinib = compound: Cc1ccc(NC(=O)c2ccc(CN3CC[C@H](N(C)C)C3)c(C(F)(F)F)c2)cc1Nc1nccc(-c2cncnc2)n1 [bafetinib]
Outline: as §1

[2] = compound: Cc1cccc(CC(=O)N2CCc3c2ccc(-c2cn(C)c4ncnc(N)c24)c3F)n1
Outline: as §1

duvelisib = compound: C[C@H](Nc1ncnc2nc[nH]c12)c1cc2cccc(Cl)c2c(=O)n1-c1ccccc1 [duvelisib]
Outline: as §1

Measured: log2 fold change

TTLL12 (UniProt V9GY16)
inactive: pictilisib 0.058 | crizotinib 0.072 | [1] -0.169 | gandotinib 0.188 | tozasertib -0.087 | doramapimod -0.029 | bafetinib -0.187 | [2] 0.263

TLE3 (UniProt H0YL70)
inactive: duvelisib 0.037

TXNIP (UniProt Q9H3M7)
UniProt Q9H3M7, sequence (Q9H3M7 whole entry, looked up): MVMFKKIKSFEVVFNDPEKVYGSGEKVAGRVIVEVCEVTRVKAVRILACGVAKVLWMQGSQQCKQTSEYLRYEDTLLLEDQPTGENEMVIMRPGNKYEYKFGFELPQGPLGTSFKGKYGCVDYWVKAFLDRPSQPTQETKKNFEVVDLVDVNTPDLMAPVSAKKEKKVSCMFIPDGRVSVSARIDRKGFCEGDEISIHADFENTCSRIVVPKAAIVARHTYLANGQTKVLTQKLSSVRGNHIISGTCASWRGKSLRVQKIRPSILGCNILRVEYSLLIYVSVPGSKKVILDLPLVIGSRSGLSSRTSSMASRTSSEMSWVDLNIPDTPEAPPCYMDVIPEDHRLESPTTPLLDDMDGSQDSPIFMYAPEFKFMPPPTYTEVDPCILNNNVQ
inactive: pictilisib 0.029 | crizotinib -0.045 | [1] 0.143 | duvelisib 0 | gandotinib -0.089 | tozasertib -0.015 | doramapimod 0.019 | bafetinib -0.042 | [2] -0.037
